Growth data for 27 compounds are collected here from PubChem BioAssay (NCI).

The panel holds about 83,000 compounds, 20% with a hit somewhere; the sample as a whole holds those more often.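 Assay: single dose, 48 h. Readout: percent growth (0 = no net growth; negative = cell death). Active: <10.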 A number with no mark means an inactive call. Active and inactive are the calls of the source.

For the experiment, the system named is HL-60(TB) leukemia. Put plainly: NCI-60 one-dose screen, 48 h (100 = growth as untreated, 0 = no growth, -100 = all killed). The note with it: 10 µM unless noted.
For the compound `O=C(COc1ccc2c(c1)CCCC(=O)N2)NCc1ccccc1`, the growth is 70.4%.

Regarding `NS(=O)(=O)c1ccc(Nc2nc(SCC(=O)c3ccc(F)cc3)nc3ccccc23)cc1`, the growth was 63.7%.

For `O=C(Nc1nc2ccccc2s1)c1ccc(Br)cc1`, the growth is 99.1%.

`CCCCc1c(Nn2cnnn2)no[n+]1[O-]`: the growth was 37.9%.

Consider `O=c1c2ccccc2nc(COc2ccccc2)n1/N=C/c1ccc(N2CCCC2)cc1`, for which the growth is 101%.

As for `CS(=O)(=O)Nc1ccc(-c2ccc3c(c2)ncn3-c2ccc(NC(=O)Nc3ccc(Cl)c(C(F)(F)F)c3)cc2)cc1`, the growth was -42.4% (active).

For the compound `CCOC(=O)/C(F)=C/C1CC1CCc1ccc(OCC)cc1` (configuration not stated), the growth is 101%.

As to `Cc1ccc(-c2ccc(SCC(=O)Nc3ccc(S(N)(=O)=O)cc3Br)nn2)cc1`, the growth was 100%.

As to `Cn1cc(NC(=O)c2cc(NC(=O)c3ccc(C#Cc4ccccc4)cc3)cn2C)cc1C(=O)NCCCN1CCOCC1`, the growth was -67% (active).

For the compound `CCN(CC)c1ccnc(CNCCSC(c2ccccc2)(c2ccccc2)c2ccc(C)cc2)c1`, the growth is -52.3% (active).

As to `COc1ccc(S(=O)(=O)Nc2ccc(-c3ccc4c(c3)NC(=O)/C4=C\c3ccc[nH]3)cc2)cc1OC`, the growth was 76.8%.

As for `COc1ccc(/C=C2\C(=O)Nc3ccc(Cl)cc32)cc1OCc1ccccn1`, the growth was 64.7%.

On to `COc1cc(/C=N/NC(=O)c2ccc(OCc3nc4ccc(Cl)cc4[nH]3)cc2)cc(OC)c1OC`, for which the growth was 28.2%.

`Cc1cn(-c2cc(NC(=O)c3ccc(C)c(-n4cc(-c5cnc6cccnn56)nn4)c3)cc(C(F)(F)F)c2)cn1`: the growth was 24.9%.

Turning to `CCCCCCCOc1ccc(S(=O)(=O)Nc2ccc(C)c(F)c2C(=O)O)cc1`, the growth was 89.8%.

Regarding `CC[C@@]12CC(C(=O)OC)=C3Nc4cc5c(cc4[C@@]34CCN(C[C@H]3O[C@H]31)[C@@H]24)[C@@H]1[C@H](O5)[C@@H](O)[C@@]2(CC)CC(C(=O)OC)=C3Nc4cc(O)ccc4[C@@]34CCN1[C@@H]24`, the growth was -39.1% (active).

Consider `O=C(Cc1c(-c2ccccc2[N+](=O)[O-])n(-c2ncnc3c2c(-c2ccccc2)c(-c2ccccc2)n3Cc2ccccc2)[nH]c1=O)c1ccc(Cl)c(Cl)c1`, for which the growth was 1.19% (active).

Turning to `O=C1c2ccccc2C(=O)c2c1c(C(=O)c1ccc(Cl)cc1)n1c2ccc2c3ccccc3ccc21`, the growth was 109%.

As to `S=C(NCCc1ccccc1)Nc1ccc(OCc2nc3ccccc3[nH]2)cc1`, the growth is 100%.

As for `Nc1nc(-c2ccccc2)cs1`, the growth was 18.9%.

In the case of `O=C1c2cccc3c(N4CCN(c5ccccc5)CC4)ccc(c23)C(=O)N1c1cccc(-c2nn(-c3ccccc3)cc2-c2nc3ccccc3s2)c1`, the growth is 98.5%.

Consider `CS(=O)(=O)Nc1cc(-c2ccc3ncnc(Nc4ccc(OCc5cccnc5)c(Cl)c4)c3c2)cnc1Cl`, for which the growth was -59.5% (active).

With `O=c1c2ccccc2nc(-c2ccccc2)n1/N=C/c1ccc2ccccc2c1`, the growth was 35.7%.

Regarding `CC1=C(C)C(=O)C(NCCN2CCOCC2)=C(Br)C1=O`, the growth is -24.9% (active).

In the case of `Cc1ccc(C2CC(c3ccc(S(=O)(=O)NCCNc4nc(Nc5ccc(F)cc5)nc(N(C)C)n4)cc3)=Nc3c(N)nc(N)nc3N2)cc1` (configuration not stated), the growth is -10.4% (active).

In the case of `C=CCn1c(SCC(=O)Nc2ccc(C(=O)/C=C/c3ccccc3)cc2)nnc1-c1c[nH]c2ccccc12`, the growth is 32.4%.

With `CCCSc1nc(Nc2ccc(S(N)(=O)=O)cc2)c(C#N)c(-c2cc(OC)c(OC)c(OC)c2)n1`, the growth is -40.3% (active).
